Source: PubChem BioAssay
Unmarked numbers belong to inactive results. The rule behind the calls is not given here.

Molecular target: Pantothenate synthetase (Mycobacterium tuberculosis (strain ATCC 25618 / H37Rv)) (UniProt P9WIL5)
Test: Coupled enzyme confirmation of inhibitors against recombinant Mtb PanC (AID 375);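 note: 0% = full reaction with vehicle and 100% = no enzyme background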
Details: coupled enzyme assay; at 10 µM, hits give high values

Sequence of Pantothenate synthetase (Mycobacterium tuberculosis (strain ATCC 25618 / H37Rv)) (P9WIL5 whole entry, looked up): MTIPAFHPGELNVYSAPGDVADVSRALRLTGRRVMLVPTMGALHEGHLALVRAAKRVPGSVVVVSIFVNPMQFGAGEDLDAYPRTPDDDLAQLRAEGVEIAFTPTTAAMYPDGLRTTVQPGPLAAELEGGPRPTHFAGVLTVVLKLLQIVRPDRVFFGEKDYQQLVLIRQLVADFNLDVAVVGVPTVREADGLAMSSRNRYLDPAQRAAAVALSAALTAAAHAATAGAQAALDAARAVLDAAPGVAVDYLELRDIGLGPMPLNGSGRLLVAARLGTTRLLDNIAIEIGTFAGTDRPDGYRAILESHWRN

Row | SMILES | inhibition [%]
1 | c1cc(-c2nc3ccccc3o2)nc(-c2nc3ccccc3o2)c1 | 0
2 | Cc1nc2cc(NC(=O)N3CC4(C)CC3CC(C)(C)C4)ccc2n1C (stereo unspecified) | 8
3 | COc1ccc(CN(Cc2nc3ccccc3c(=O)[nH]2)C(=O)NC2CCCCC2)cc1 | 5
4 | CCn1c(=O)cc(SCC(=O)NCC2CCCO2)c2ccccc21 (stereo unspecified) | 6
5 | CCOC(=O)C(CC)n1nc(C)n2c(cc3sccc32)c1=O (stereo unspecified) | 4
6 | O=C(CSc1ccc(Cl)cc1)OCc1nnc(-c2ccccc2)o1 | 1
7 | CC1CN(C2CCCCC2)c2nc3c(c(=O)[nH]c(=O)n3C)n2C1 (stereo unspecified) | 2
8 | COc1ccc(CNc2nc(NCc3ccc(OC)cc3)n(S(C)(=O)=O)n2)cc1 | 0
9 | COC(=O)c1cccc(Oc2nc3c(c(=O)n(C)c(=O)n3C)n2C(C)C)c1 | 1
10 | CC(NC(=O)COc1ccc(Br)cc1)C(=O)O (stereo unspecified) | 0
11 | O=C(O)c1cc2c([nH]c1=O)CCCC2 | 8
12 | O=C(Cn1c(=O)oc2ccccc21)Nc1ccc(S(=O)(=O)N2CCCCC2)cc1 | 0
13 | O=C(CSc1nnc(-c2ccccc2)o1)N1CCc2ccccc2C1 | 0
14 | CS(=O)(=O)N(Cc1ccccc1)c1ccc(C(=O)N2CCOCC2)cc1 | 0
15 | COc1ccc(-c2nc(CSCC(=O)N3CCN(c4cccc(C)c4)C(C)C3)c(C)o2)cc1OC (stereo unspecified) | 0
16 | Cc1nc(Nc2nc(=O)c3ccccc3n2C)nc2c(C)cccc12 | 0
17 | CCOC(=O)CSc1nnc(Cn2nnc(-c3ccccc3)n2)n1CC | 4
18 | CCN1CCN(C(c2ccc(F)cc2)c2nnnn2Cc2cccs2)CC1 (stereo unspecified) | 0
19 | CCOCCCN(Cc1cc2cc(C)cc(C)c2[nH]c1=O)C(=O)N(CC)CC | 0
20 | CC1(C)CC(=O)C(CC(=O)NC(=O)NCc2ccccc2)=C(O)C1 | 0
21 | CC1(C)NC(=O)N(CC(O)CN(Cc2ccccc2)Cc2ccccc2)C1=O (stereo unspecified) | 0
22 | Cc1cc2c(cc(C(=O)OCC(=O)NCc3cccs3)n2C(C)C)o1 | 0

Row | SMILES | inhibition [%]
23 | Cc1cccc(OCC(=O)Nc2cc(C)ccc2O)c1 | 0
24 | Cc1cccc(C)c1NC(=O)N1CCN(C2CCCCC2)CC1 | 0
25 | COC(=O)CN(c1ccc(C)c(Cl)c1)S(C)(=O)=O | 0
26 | COc1ccc(NC(=O)CSc2nnc(-c3ccccc3C)n2C)cc1 | 0
27 | COCCn1c(C)c(C(=O)O)sc1=S | 6
28 | O=S(=O)(NCC1CCCO1)c1cc(Cl)ccc1Br (stereo unspecified) | 0
29 | Clc1ccc(SCCCCn2ccnc2)cc1 | 8
30 | O=C(COC(=O)C1CC(=O)N(c2ccccc2)C1)c1ccccc1 (stereo unspecified) | 0
31 | CCCN(S(=O)(=O)c1ccc(OCC)cc1)S(=O)(=O)c1cccs1 | 0
32 | COc1cccc(-c2nnc3sc(C4CCCCC4)nn23)c1 | 4
33 | COc1ccc2c(c1)OC(O)(C(F)F)CC2=O (stereo unspecified) | 0
34 | Cc1ccccc1CNS(=O)(=O)c1ccc2c(c1)OCCO2 | 0
35 | Cc1cc(C(=O)CSc2nc3ccccc3n2CCC#N)c(C)n1Cc1cccs1 | 0
36 | COc1ccc(S(=O)(=O)Nc2ccccc2OC)cc1C | 2
37 | CCOC(=O)C1CCN(c2c(N(C)Cc3ccco3)c(=O)c2=O)CC1 | 0
38 | CCC(=O)Nc1nn(C)c2nc3c(C)cccc3cc12 | 0
39 | CCn1cc(C(=O)N=c2sc3ccccc3n2C)c(=O)c2ccc(C)nc21 | 0
40 | CC(=O)Nc1ccc(S(=O)(=O)CCC#N)cc1 | 5
41 | Cc1nnc(C)c2c(C)n(Cc3ccc4c(c3)OCO4)c(C)c12 | 0
42 | CCCCC(=O)Nc1ccc(NC(=O)C2CC2)nc1 | 2
43 | COc1ccccc1-c1cc(C(=O)Nc2cc(C)nn2-c2ccccc2)no1 | 6
44 | O=C(CSc1nc2ccccc2o1)NC(=O)NCc1ccco1 | 0

Row | SMILES | inhibition [%]
45 | COc1cccc(C(=O)Nc2ncc3c(n2)CC(C)CC3=O)c1 (stereo unspecified) | 5
46 | Cc1ccc(C)c2[nH]c(=O)c(CCNC(=O)c3ccc(Br)o3)cc12 | 0
47 | CN(C1CCCCC1)S(=O)(=O)c1ccc(S(=O)(=O)N2CCCC2)cc1 | 0
48 | COc1ccccc1NC1=C(C)C(=O)CC1 | 0
49 | CCOC(=O)c1c(C)n(C)c2c(C)cc(O)c(OC(C)=O)c12 | 0
50 | CCC(=O)c1ccc(OCC(O)CN2CCN(S(=O)(=O)N3CCCCC3)CC2)cc1 (stereo unspecified) | 1
51 | COC(=O)Nc1sc2c(c1C(N)=O)CCCCCC2 | 2
52 | COC(=O)c1cc(Br)c(=O)n(CCN2CCOCC2)c1 | 0
53 | Cc1cnc(-c2nnc(N(C)C(=O)C3CCOC3)s2)cn1 (stereo unspecified) | 3
54 | CC(C)(C)C(=O)Cn1c[n+](N)cn1 | 1
55 | O=C1c2ccccc2-c2ccc(C(=O)N3CCOCC3)cc21 | 0
56 | O=C1CNCc2[nH]c3ccccc3c2N1c1ccccc1 | 0
57 | O=C(NC1CCCCCC1)c1cc(S(=O)(=O)N2CCC3(CC2)OCCO3)ccc1F | 5
58 | CC1CCc2cc(F)cc3c(O)c(C(=O)NCC4CCCO4)c(=O)n1c23 (stereo unspecified) | 2
59 | COc1ccc(C2C(C(=O)c3sc(C)nc3C)=C(O)C(=O)N2CCN(C)C)cc1OC (stereo unspecified) | 0
60 | CCOc1cc(C(=O)NCc2ccncc2)cc(OCC)c1OCC | 9
61 | O=C(O)Cn1cc2c(n1)CCCC2 | 0
62 | C=CCC(Nc1ccco1)c1ccccc1 (stereo unspecified) | 1
63 | COc1ccc(OCc2cccc(C(=O)O)c2)cc1 | 0
64 | Cc1ccc(-n2ncc(C(=O)N3CCc4ccccc4C3)c2NC(=O)c2ccco2)cc1C | 0
65 | Cc1ncc([N+](=O)[O-])n1CC(O)CCl (stereo unspecified) | 0
66 | O=S(=O)(c1ccccc1)N(Cc1nc(-c2ccccc2)no1)C1CCCCC1 | 0

Row | SMILES | inhibition [%]
67 | C/C(=C\c1cc(C(=O)O)c(C)o1)CO | 0
68 | O=C(NCCO)c1scc2c1OCCO2 | 4
69 | CS(=O)(=O)Nc1ccc(C(=O)NCCc2ccccc2)cc1 | 0
70 | COC(=O)Cn1c(CN2CCN(c3ccccc3F)CC2)nc2c1c(=O)n(C)c(=O)n2C | 0
71 | CCS(=O)(=O)N1CCCC(C(=O)NCc2cccc(OC)c2)C1 (stereo unspecified) | 1
72 | CCOC(=O)N1CCN(c2cc(=O)n(-c3ccccc3Cl)c(=O)[nH]2)CC1 | 0
73 | Cn1c(CN2CCCCC2)nc2cc(NC(=O)c3ccccc3)ccc21 | 0
74 | CCCC1(CCC)NC(=O)NC1=O | 0
75 | CN(C)S(=O)(=O)N1CCN(C(=O)N(c2ccccc2)c2ccccc2)CC1 | 0
76 | Nc1nc(Nc2cccc3ccccc23)nc(C2CCCC2=O)n1 (stereo unspecified) | 5
77 | CC1CCCN(c2ccc(C(=O)NCc3cccs3)cn2)C1 (stereo unspecified) | 1
78 | COc1ccc(OC)c(Nc2nc(-c3sc(N)nc3C)cs2)c1 | 0
79 | Cc1ccc(C(=O)/C=C/Nc2cccc(O)c2)cc1 | 8
80 | C/C(CC(O)(/C=N/O)c1ccccc1)=N\O (stereo unspecified) | 1
81 | CCCCOc1ccc(-c2ncc(Cl)cn2)cc1 | 0
82 | COc1ccc(-c2nn3c(-c4ccncc4)nnc3s2)cc1OC | 0
83 | O=C(c1ccccc1-c1nc(-c2ccccc2)no1)N1CCCC1 | 0
84 | Cc1nc2scc(-c3cccs3)c2c(=O)n1-n1cccc1 | 4
85 | CCn1c(SCC(=O)N2CCOCC2)nc2c(c1=O)SC(C)C2 (stereo unspecified) | 0
86 | Cc1c(NS(=O)(=O)c2ccc3c(c2)n(C)c(=O)n3C)c(=O)n(-c2ccccc2)n1C | 2
87 | O=C(Cn1cnc2c(nnn2Cc2ccccc2)c1=O)c1ccc(Cl)cc1 | 5
88 | CCCCc1n[nH]c2c1C(=O)CC(C)(C)C2 | 0

Row | SMILES | inhibition [%]
89 | Fc1cccc2sc(N3CCOCC3)nc12 | 1
90 | CCC(C)NC(=O)c1ccccc1NC(=O)C(C)N(c1ccccc1)S(C)(=O)=O (stereo unspecified) | 0
91 | CCC1(CC)C(=O)N(C)C(=O)NC1=NCc1ccccc1 | 0
92 | COc1cccc(C(=O)Nc2c(C(N)=O)oc3ccccc23)c1 | 0
93 | O=C(c1ccco1)c1nnn(Cc2ccccc2)c1-c1ccccc1 | 1
94 | O=C(CCCCCn1c(=O)[nH]c2ccsc2c1=O)N1CCCCC1 | 5
95 | COc1ccccc1NC(=O)c1ccc(COc2ccccc2OC)o1 | 0
96 | Cc1nc(NCc2ccc3c(c2)OCO3)c2oc3ccccc3c2n1 | 1
97 | C[C@]12CC[C@H]3[C@@H](CCC4=CC(=O)CC[C@@]43C)[C@@H]1CC[C@@H]2C(=O)CO | 0
98 | COc1cc(C(O)c2nc3ccccc3n2C)cc(OC)c1OC (stereo unspecified) | 0
99 | CCN(CC)CCCN(Cc1cc2cc(OC)ccc2[nH]c1=O)C(=O)Nc1ccccc1 | 9
100 | Nc1nonc1C(=O)NCCNCc1cc(Br)ccc1OCc1ccccc1F | 0
101 | CCOCCn1c(CN2CCC(Cc3ccccc3)CC2)nc2c1c(=O)n(C)c(=O)n2C | 0
102 | C=CCSc1nnc(-c2ccc(Cl)cc2Cl)o1 | 5
103 | COc1ccc(Cl)cc1NC(=O)c1oc(C)nc1C | 4
104 | COC(=O)c1ccc(-c2ccco2)n1Cc1nc(-c2ccc(OC)c(OC)c2)oc1C | 2
105 | COc1ccc(CCN(Cc2cc3cccc(C)c3[nH]c2=O)C(=O)N2CCCC2)cc1OC | 0
106 | O=C(Nc1nc2c(s1)CCCC2)C1COc2ccccc2O1 (stereo unspecified) | 0
